# Results from PubChem BioAssay (NCI).
# About 79,000 compounds went through this panel and 15% of them were active in at least one assay; those are over-represented in the sample as a whole. A number with no mark means an inactive call. The source made the active and inactive calls. Cut-off read from the data, not from the text of the source: active = growth inhibition above about 70%; inactive = the rest.
# Tests used:
# [1] = NCI Yeast Anticancer Drug Screen. Data for the rad50 strain (AID 155);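 note: 0% = growth of vehicle-only cultures of the same strain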; conditions: S. cerevisiae rad50 strain growth inhibition; at 50.0 µM; active compounds read high
# Outline: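 DNA repair mutant yeast, compound exposure, growth read-out; inhibition is taken relative to vehicle.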
# [2] = NCI Yeast Anticancer Drug Screen. Data for the mec2-1 strain (AID 157); conditions: S. cerevisiae mec2-1 strain, at 50.0 µM, active compounds read high
# Outline: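 Cells of the genetically defined mec2-1 yeast strain are incubated with test compound. Inhibition of growth is calculated against vehicle-treated controls.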
# [3] = NCI Yeast Anticancer Drug Screen. Data for the sgs1 mgt1 strain (AID 161);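 note: 0% = growth of cultures given vehicle only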; conditions: S. cerevisiae sgs1 mgt1 strain, at 50.0 µM, active compounds read high
# Outline: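 Read-out: growth inhibition vs vehicle controls. Cells: mutant yeast strain deficient in DNA damage repair.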
# [4] = NCI Yeast Anticancer Drug Screen. Data for the cln2 rad14 strain (AID 165);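 note: 0% = growth equal to vehicle treated cultures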; conditions: S. cerevisiae cln2 rad14 strain, at 50.0 µM, active compounds read high
# Outline: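 The screen exposed genetically defined yeast (cln2 rad14) to test compounds and scored growth inhibition relative to vehicle-treated controls.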
# [5] = NCI Yeast Anticancer Drug Screen. Data for the bub3 strain (AID 167); conditions: S. cerevisiae bub3 mutant strain, at 50.0 µM, active compounds read high
# Outline: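 In this screen, a yeast mutant lacking normal mitotic checkpoint function is challenged with compound. Relative growth versus vehicle gives the inhibition value.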
# [6] = NCI Yeast Anticancer Drug Screen. Data for the mlh1 rad18 strain (AID 175); conditions: S. cerevisiae mlh1 rad18 strain growth inhibition; at 50.0 µM; active compounds read high
# Outline: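 Compound-treated yeast growth, normalised to vehicle controls. Strain bears defined DNA repair mutations.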
SMILES,growth inhibition [1],growth inhibition [2],growth inhibition [3],growth inhibition [4],growth inhibition [5],growth inhibition [6]
O=C(NC(Cc1ccc(O)cc1)C(=O)O)C(=O)c1c[nH]c2ccc([N+](=O)[O-])cc12 (stereo not drawn),3.45%,1.45%,-23.1%,0.45%,2.8%,26.9%
CC(=O)OCC(OC(C)=O)C(OC(C)=O)C(OC(C)=O)C(OC(C)=O)c1cnn(-c2ccccc2)n1 (stereo not drawn),15.9%,-1.85%,11.6%,32.1%,6.05%,-10.6%
CC1(C)OC2OC(COC(=O)c3ccc([N+](=O)[O-])cc3)C3OC(C)(C)OC3C2O1 (stereo not drawn),-13.6%,-8.45%,-8.85%,-28.1%,0.85%,-25.4%
CCc1c(C)[nH]c2c1C(=O)CCC2,15.6%,-4.65%,38.1%,18.1%,24.9%,46.9%
COc1cccc2c1C(=O)c1c(O)c3c(c(O)c1C2=O)CC(O)(C(C)=O)CC3OC1CC(NC(=O)C(CCCCN)NC(=O)C(N)CCN)C(O)C(C)O1 (stereo not drawn),9.1%,-1.15%,-0.5%,12.8%,15.9%,14.6%
CCCC(=O)Nc1ccc2c(ccn2COC)c1,-37.2%,-2.2%,-2.05%,8.7%,8.45%,-18.2%
CCOC(=O)C(=O)Nc1ccccc1CC,-3%,2.9%,-12.3%,-33.5%,11.2%,-3.35%
Cc1ccc(-n2cc(/C(N)=N/O)c3ccccc3c2=O)cc1,-29.8%,-32.4%,-32.8%,-28.6%,-22.8%,-32.5%
O=C(Nc1nccs1)Nc1ccc(Cl)cc1[N+](=O)[O-],0.1%,33.6%,34.6%,-6.95%,24.8%,34.4%
N#C/C(=C\c1ccc(C#N)cc1)C(=O)O,-16.6%,-3.1%,-30%,2.75%,-14.4%,9.55%
COc1cc(CCl)cc(OC)c1OC,-13.7%,-12%,-7.7%,-21.9%,-7.65%,-11.8%
CC1(C)OC(COCCOCCCCCO)C(COCCOCCCCCO)O1 (stereo not drawn),7.1%,3.75%,6.2%,17.9%,-3.05%,6.7%
O=C(c1ccccc1)c1cc(Cl)ccc1N1C(=O)C=CC1=O,99.2% (active),99.7% (active),99.7% (active),99.2% (active),99% (active),99.5% (active)
Clc1ccc(Nc2ncco2)cc1Cl,16.7%,-15.2%,30.6%,-0.8%,1.1%,16.8%
CN(NC1=NCCO1)c1ccc2ccccc2c1,-46.3%,-22.4%,-15.8%,-23.5%,-21.4%,-46.1%
O=C(CC1=NC2NN(c3ccccc3)C(=O)C2=C1CC(=O)c1ccc([N+](=O)[O-])cc1)c1ccc([N+](=O)[O-])cc1 (stereo not drawn),42.1%,-11.4%,3.4%,2.7%,19.9%,32%
Fc1cccc(-c2nnc(-c3ccccc3)o2)c1,34.1%,23.1%,28.9%,19.4%,37.8%,-1.65%
Cc1ccc(NC(=O)Oc2ccc(Br)cc2)c([N+](=O)[O-])c1,20.4%,16.9%,16.3%,16.3%,11.3%,13.8%
